The panel holds about 83,000 compounds, 20% with a hit somewhere; the sample as a whole holds those more often.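 Testing used 96-well plates and a 48-hour single-concentration exposure. Example: -40 means 40% of the starting cells died.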 A number with no mark means an inactive call. Active and inactive are the calls of the source. Rule for the calls: active = growth percent below 10; inactive = the rest.

Among the test systems are HT29 colon; SNB-75 CNS; SNB-19 CNS; U251 CNS; PC-3 prostate; UACC-62 melanoma; SK-MEL-28 melanoma; SK-MEL-5 melanoma; LOX IMVI melanoma; SK-MEL-2 melanoma.
Common to all, as to test: NCI-60 one-dose screen, 48 h (100 = growth as untreated, 0 = no growth, -100 = all killed)
Holding throughout (conditions): 10 µM unless noted

Take `Cc1cc(NCCCNc2ccnc3cc(Cl)ccc23)nc(N2CCN(C)CC2)n1`: the growth in the experiment with HT29 colon is 15.2%; in the experiment on SNB-75 CNS, 76.6%; in the experiment with SNB-19 CNS it was 115%; in the experiment with U251 CNS, 69.7%; in the experiment on PC-3 prostate, 51.5%; in the experiment with UACC-62 melanoma, 33.4%. In the experiment on SK-MEL-28 melanoma, the growth was 88.3%.
On to `Cc1[nH]n(C(N)=S)c(=O)c1N=Nc1ccc(F)c(Cl)c1`, for which the growth was 147% with HT29 colon; 119% with SNB-75 CNS; 164% with SNB-19 CNS; 108% with U251 CNS; 95% with SK-MEL-5 melanoma; 84.6% in the experiment on UACC-62 melanoma. Also, the growth in the experiment with LOX IMVI melanoma is 110%; in the experiment on SK-MEL-28 melanoma it was 116%.
As for `O=C(OC[C@H]1O[C@H](OC(=O)c2cc(O)c(O)c(OC(=O)c3cc(O)c(O)c(O)c3)c2)[C@H](OC(=O)c2cc(O)c(O)c(OC(=O)c3cc(O)c(O)c(O)c3)c2)[C@@H](OC(=O)c2cc(O)c(O)c(OC(=O)c3cc(O)c(O)c(O)c3)c2)[C@@H]1OC(=O)c1cc(O)c(O)c(OC(=O)c2cc(O)c(O)c(O)c2)c1)c1cc(O)c(O)c(OC(=O)c2cc(O)c(O)c(O)c2)c1`, the growth in the experiment on HT29 colon was 33.5%; in the experiment on SNB-75 CNS, 53.6%; in the experiment with SNB-19 CNS, 36.6%; in the experiment on U251 CNS, 22.3%; in the experiment with PC-3 prostate, 38%; with UACC-62 melanoma, 10.6%. Further, the growth in the experiment with LOX IMVI melanoma is 7.17% (active); with SK-MEL-28 melanoma, 78.6%; in the experiment with SK-MEL-2 melanoma, 80.4%.
`CC1=NN(c2ccccc2Cl)C(=O)/C1=C\c1cn(S(=O)(=O)c2ccc(C)cc2)c2ccccc12`: the growth in the experiment on HT29 colon is 122%; with SNB-75 CNS, 89.3%; in the experiment on SNB-19 CNS, 114%; in the experiment on U251 CNS, 103%; in the experiment on SK-MEL-5 melanoma, 106%; in the experiment with UACC-62 melanoma it was 86.5%. The results for the growth with LOX IMVI melanoma and with SK-MEL-28 melanoma were 97.4% and 125%, respectively.
Turning to `CCCCc1nc(Cl)c(CO)n1Cc1ccc(-c2ccccc2-c2nn[nH]n2)cc1`, the growth was 108% in the experiment on HT29 colon; 101% in the experiment on SNB-75 CNS; 110% in the experiment with SNB-19 CNS; 97.9% in the experiment with U251 CNS; 93.2% in the experiment on PC-3 prostate; 102% in the experiment on UACC-62 melanoma. The growth with LOX IMVI melanoma was 100%; with SK-MEL-28 melanoma, 114%; with SK-MEL-2 melanoma it was 125%.
For `CCCCn1c(Cc2ccc(Cl)cc2)nc2cc(OC)c(OC)cc2c1=O`, the growth with HT29 colon is 107%; with SNB-75 CNS, 104%; in the experiment with SNB-19 CNS it was 150%; with U251 CNS, 88.5%; with SK-MEL-5 melanoma, 41%; with UACC-62 melanoma, 52.5%. The growth with LOX IMVI melanoma is 79.9%; in the experiment with SK-MEL-28 melanoma, 116%.
For `CCOc1cc(C(C)(C)C)ccc1C1=N[C@H](c2ccc(Cl)cc2)[C@H](c2ccc(Cl)cc2)N1C(=O)N1CCN(CC#Cc2cccc3c2CN([C@@H]2CCC(=O)NC2=O)C3=O)CC1`, the growth in the experiment on HT29 colon was 12.6%; with SNB-75 CNS, 23%; in the experiment on SNB-19 CNS, 45%; with U251 CNS, 65.8%; with PC-3 prostate, 0.359% (active); in the experiment on UACC-62 melanoma it was 24.3%. The growth in the experiment on LOX IMVI melanoma was 31.8%; in the experiment with SK-MEL-28 melanoma it was 53.4%; in the experiment on SK-MEL-2 melanoma it was 44.9%.
Consider `CCc1ccc(CCN2C(=O)c3ccccc3C2=O)nc1`, for which the growth in the experiment on HT29 colon was 109%; in the experiment on SNB-75 CNS, 99%; with SNB-19 CNS it was 91.7%; with U251 CNS, 103%; with SK-MEL-5 melanoma, 107%; with UACC-62 melanoma it was 98.6%. In addition, the growth in the experiment on LOX IMVI melanoma was 101%; with SK-MEL-28 melanoma it was 118%.
Take `Cc1ccc(C=C2C(Cl)=C(Cl)C(Cl)=C2Cl)cc1`: the growth with HT29 colon was 8.19% (active); with SNB-75 CNS it was -11.6% (active); in the experiment with SNB-19 CNS, -78.3% (active); with U251 CNS, -86.3% (active); with SK-MEL-5 melanoma, -94.4% (active); in the experiment with UACC-62 melanoma, -73.6% (active). In addition, the growth was -88.7% (active) in the experiment on LOX IMVI melanoma and -87.8% (active) in the experiment on SK-MEL-28 melanoma.
As to `CC(C)c1nc(N(C)S(C)(=O)=O)nc(-c2ccc(F)cc2)c1/C=C/[C@@H](O)C[C@@H](O)CC(=O)O`, the growth with HT29 colon is 104%; in the experiment on SNB-75 CNS, 107%; in the experiment with SNB-19 CNS, 115%; in the experiment on U251 CNS it was 61.7%; in the experiment on PC-3 prostate, 69.3%; in the experiment with UACC-62 melanoma, 102%. Moreover, the growth with LOX IMVI melanoma was 81.3%; in the experiment on SK-MEL-28 melanoma, 107%; with SK-MEL-2 melanoma it was 97.8%.
For `CCN1C2=C(SC(=S)C1=C1SC(C(=O)OC)=C(C(=O)OC)S1)SC(=Nc1ccc(OC)cc1)C2=O`, the growth in the experiment with HT29 colon was -6.07% (active); with SNB-75 CNS, -16.1% (active); in the experiment on SNB-19 CNS, 4.72% (active); with U251 CNS, -32.5% (active); with PC-3 prostate it was 2.92% (active); in the experiment on UACC-62 melanoma, -76.8% (active). Moreover, the figures for the growth in the experiment on LOX IMVI melanoma, in the experiment on SK-MEL-28 melanoma and with SK-MEL-2 melanoma were -72.1% (active), -55% (active) and -5.85% (active), respectively.
Turning to `COc1cc(/C=C2\COc3ccc(O)cc3C2=O)cc(OC)c1`, the growth in the experiment on HT29 colon is 12%; in the experiment on SNB-75 CNS it was 87%; with SNB-19 CNS it was 50.5%; with U251 CNS, 30.1%; with PC-3 prostate, 53.8%; with LOX IMVI melanoma, -65.5% (active). Also, the growth with SK-MEL-28 melanoma was 94.4%; in the experiment with SK-MEL-2 melanoma, 101%.
Regarding `CCOC(=O)C1=NN(c2ccc(Cl)cc2)C2C3N(c4ccc(Cl)cc4)N=C(C(=O)OCC)N3c3ccccc3N12` (configuration not stated), the growth in the experiment with HT29 colon is 93.3%; in the experiment with SNB-75 CNS it was 91.1%; in the experiment with SNB-19 CNS it was 118%; in the experiment with U251 CNS, 114%; in the experiment on SK-MEL-5 melanoma it was 92.7%; with UACC-62 melanoma it was 101%. Further, the growth with LOX IMVI melanoma is 113%; in the experiment on SK-MEL-28 melanoma, 108%; in the experiment on SK-MEL-2 melanoma, 102%.
Consider `O=C(/C=C/c1cccnc1)/C=C/c1cccnc1`, for which the growth with HT29 colon was -55.2% (active); in the experiment on SNB-75 CNS, 24.7%; in the experiment on SNB-19 CNS, 21.5%; with U251 CNS, -34.9% (active); in the experiment on SK-MEL-5 melanoma, 21%; in the experiment on UACC-62 melanoma it was -69.4% (active). The values for the growth in the experiment with LOX IMVI melanoma, in the experiment on SK-MEL-28 melanoma and in the experiment on SK-MEL-2 melanoma were -84% (active), -78.4% (active) and 64.1%, respectively.
Turning to `CCC[C@H](N[C@@H](C)C(=O)N1[C@H](C(=O)O)C[C@@H]2CCCC[C@@H]21)C(=O)OCC`, the growth is 100% in the experiment with HT29 colon; 112% in the experiment on SNB-75 CNS; 104% in the experiment with SNB-19 CNS; 93.6% in the experiment with U251 CNS; 91.8% with PC-3 prostate; 104% with UACC-62 melanoma. The growth with LOX IMVI melanoma is 89.8%; with SK-MEL-28 melanoma, 123%; with SK-MEL-2 melanoma it was 112%.

The values above are taken from PubChem BioAssay (NCI).
